# Values without a mark were called inactive. No rule for the calls is given here.
# System: Aerobactin synthetase IucA (Klebsiella pneumoniae, hypervirulent)
# Experiment: IucA enzyme inhibition, biochemical, LOPAC library, absorbance readout (AID 1346212);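 also: 100% = no compound wells and 0% = no enzyme wells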
# Conditions: IucA enzyme assay, absorbance (OD) readout; active compounds read low;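 tested at 8 µM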
row,SMILES,remaining activity
1,Clc1ccc(N2CCN(Cc3c[nH]c4ncccc34)CC2)cc1,92%
2,COCC(=O)O[C@]1(CCN(C)CCCc2nc3ccccc3[nH]2)CCc2cc(F)ccc2[C@@H]1C(C)C,128%
3,CC(=O)O[C@]1(C(C)=O)CC[C@H]2[C@@H]3C=C(Cl)C4=CC(=O)[C@@H]5C[C@@H]5[C@]4(C)[C@H]3CC[C@@]21C,95.7%
4,CCCCCCCCCCCCCCCC(=O)OC(CC(=O)O)C[N+](C)(C)C (stereo not given),116%
5,C[C@H]1C[C@H]2[C@@H]3CCC4=CC(=O)C=C[C@]4(C)[C@@]3(Cl)[C@@H](O)C[C@]2(C)[C@@]1(O)C(=O)CO,107%
6,COc1ccc(CCNC[C@@H](O)c2ccc(O)cc2)cc1OC,91.4%
7,NC(N)=N[C@@H](CCC(=O)O)C(=O)O,115%
8,O=C(O)c1ccccc1Nc1cccc(OCc2ccc3ccccc3n2)c1,125%
9,Cc1cc(C)c(/C=C2\C(=O)Nc3ccccc32)[nH]1,118%
10,NC(N)=N/N=C/c1c(Cl)cccc1Cl,87.5%
11,CC(=O)NCCc1ccc(O)c(O)c1,116%
12,CCOC(=O)C1=C(C)NC(C)=C(C(=O)OC)C1c1cccc(Cl)c1Cl (stereo not given),99.8%
13,NS(=O)(=O)c1cccc2c1c([N+](=O)[O-])cc1nc(O)c(O)nc12,106%
14,NC(=O)OCC(COC(N)=O)c1ccccc1,100%
15,C=C/C(C)=C/[C@@]1(C)SC(=O)C(C)=C1O,123%
16,Nc1nc2ccc(OC(F)(F)F)cc2s1,98.9%
17,CCCCCCC(=O)OC1CC(C)(C)NC(C)(C)C1,109%
18,COc1cc(C(O)CO)ccc1OS(=O)(=O)O (stereo not given),99.3%
19,CN(C)C/C=C(/c1ccc(Br)cc1)c1cccnc1,107%
20,Cc1nc2c([nH]1)c(=O)n(C)c(=O)n2Cc1ccco1,99.1%

row,SMILES,remaining activity
1,Nc1nc2[nH]c(=O)cnc2c(=O)[nH]1,89%
2,N=S(=O)(O)Cc1noc2ccccc12,121%
3,C#CCN(C)CCCOc1ccc(Cl)cc1Cl,122%
4,O=c1ccn([C@@H]2O[C@H](COP(=O)(O)OP(=O)(O)O)[C@@H](O)[C@H]2O)c(=O)[nH]1,106%
5,COc1cccc2c1[C@@H]1CN(CCCCn3c(=O)[nH]c4c(sc5ncc(-c6ccccc6)nc54)c3=O)C[C@@H]1CO2,98.2%
6,CNCCC(Oc1ccccc1C)c1ccccc1 (stereo not given),102%
7,CC(C)NC[C@H](O)COc1cccc2ccccc12,92.7%
8,CCCCCCCCCCC/C=C\C(C)(C)/C=C\CCCC(=O)O,86.5%
9,CC(C)(C)NCC(O)COc1nsnc1N1CCOCC1 (stereo not given),109%
10,CNC1(C)C2CCC(C2)C1(C)C (stereo not given),96.4%
11,COc1ccc2c(c1)c(CC(=O)O)c(C)n2Cc1ccc(F)cc1,101%
12,CC#C[C@]1(O)CC[C@H]2[C@@H]3CCC4=CC(=O)CCC4=C3[C@@H](c3ccc(N(C)C)cc3)C[C@@]21C,111%
13,Cc1cc(Cn2cnc3c2C[C@@H](C(=O)O)N(C(=O)C(c2ccccc2)c2ccccc2)C3)ccc1N,112%
14,OC[C@H]1O[C@@H](n2cnc3c(NC4CCCC4)ncnc32)[C@H](O)[C@@H]1O,117%
15,Nc1nc(OCc2ccccc2)c2[nH]cnc2n1,103%
16,CC(C)(C)c1ccc(C(O)CCCN2CCC(C(O)(c3ccccc3)c3ccccc3)CC2)cc1 (stereo not given),101%
17,NCCNS(=O)(=O)c1cccc2c(Cl)cccc12,96.1%
18,N[C@H](CO)C(=O)O,106%
19,c1ccc2c(c1)CC(N1CCN(c3cccc4c3OCCO4)CC1)C2,108%
20,COc1cc2c(cc1C(F)(F)F)N(C(=O)Nc1cc(F)cc(-c3cccnc3)c1)CC2,120%
